Results on twelve sequences are retold here after paper PMC8384837, “Expanding the binding specificity for RNA recognition by a PUF domain”.

Numbering of substitutions follows the chain as printed.

What all share (experiment): yeast three-hybrid, YBZ-1, SC-Leu-His + 0.5 mM 3-AT, 4 days
Conditions in all cases: tags: N-Gal4 AD-HA kept; label: inside an RPR1-promoter hybrid RNA with tandem MS2 sites; ssRNA

In one assay the target is PUM1 PUF domain R8-AHR (Homo sapiens, UniProt Q14671 828-1176, N1122A;Y1123H;Q1126R). Put shortly: (§1)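 Pumilio-1 PUF domain libraries, randomized at the three base-contacting residues of each repeat, were co-expressed with matching RNA elements from a centromeric plasmid in strain YBZ-1, which carries a LexA–MS2 coat fusion and a HIS3 reporter. Transformants grew for four days on SC-Leu (input) or on SC-Leu-His + 0.5 mM 3-AT (selection), and the repeat regions were PCR-amplified and Illumina-sequenced. The interaction score is the log change in variant frequency from input to selection. That logarithm is base 2, with a pseudocount of 1 where a variant was absent.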

The next assay concerns the target PUM1 PUF domain R8-HWD (Homo sapiens, UniProt Q14671 828-1176, N1122H;Y1123W;Q1126D). In a few lines: as §1
For a further assay, the target named is PUM1 PUF domain R8-RHS (Homo sapiens, UniProt Q14671 828-1176, N1122R;Y1123H;Q1126S). In a few lines:
as §1

The next assay deals with PUM1 PUF domain R5-RCS (Homo sapiens, UniProt Q14671 828-1176, C1007R;R1008C;Q1011S). Put shortly: as §1
The next assay has as its target PUM1 PUF domain R5-DHI (Homo sapiens, UniProt Q14671 828-1176, C1007D;R1008H;Q1011I). Put shortly:
as §1

The target of the next assay is PUM1 PUF domain R5-RCG (Homo sapiens, UniProt Q14671 828-1176, C1007R;R1008C;Q1011G). In a few lines: as §1
A further assay addresses PUM1 PUF domain R5-NSC (Homo sapiens, UniProt Q14671 828-1176, C1007N;R1008S;Q1011C). In a few lines: as §1
The target of the next assay is PUM1 PUF domain R5-PHL (Homo sapiens, UniProt Q14671 828-1176, C1007P;R1008H;Q1011L). In a few lines: as §1
In the next assay the target is PUM1 PUF domain R4-HNA (Homo sapiens, UniProt Q14671 828-1176, N971H;H972N;Q975A). In a few lines: as §1
Another assay addresses PUM1 PUF domain R1-TTR (Homo sapiens, UniProt Q14671 828-1176, S863T;R864T;Q867R). Put shortly: as §1
The target in a further assay is PUM1 PUF domain R5-KLT (Homo sapiens, UniProt Q14671 828-1176, C1007K;R1008L;Q1011T). Put shortly:
as §1

Another assay concerns the target PUM1 PUF domain R5-RMM (Homo sapiens, UniProt Q14671 828-1176, C1007R;R1008M;Q1011M). Put shortly: as §1
For the next assay, the target named is PUM1 PUF domain R3-DYV (Homo sapiens, UniProt Q14671 828-1176, C935D;R936Y;Q939V). Put shortly: as §1
The next assay deals with PUM1 PUF domain R3-GWS (Homo sapiens, UniProt Q14671 828-1176, C935G;R936W;Q939S). In a few lines:
as §1

The next assay deals with T1, PUM1 PUF domain R6-VFV (Homo sapiens, UniProt Q14671 828-1176, N1043V;Y1044F;Q1047V).
T1 sequence: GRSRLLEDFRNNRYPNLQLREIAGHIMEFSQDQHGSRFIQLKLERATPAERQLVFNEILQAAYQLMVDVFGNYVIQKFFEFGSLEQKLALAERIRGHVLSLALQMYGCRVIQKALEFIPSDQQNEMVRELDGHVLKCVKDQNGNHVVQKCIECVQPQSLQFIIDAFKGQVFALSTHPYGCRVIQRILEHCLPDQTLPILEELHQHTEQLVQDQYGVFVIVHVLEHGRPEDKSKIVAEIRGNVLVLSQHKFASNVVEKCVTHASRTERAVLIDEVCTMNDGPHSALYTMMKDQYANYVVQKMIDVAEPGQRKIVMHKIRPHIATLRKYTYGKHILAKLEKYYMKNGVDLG
In a few lines: as §1

A further assay has as its target T2, PUM1 PUF domain R6-WYR (Homo sapiens, UniProt Q14671 828-1176, N1043W;Q1047R).
T2 sequence: T1 sequence with V216W, F217Y, V220R
Put shortly: as §1

The target in a further assay is PUM1 PUF domain R2-CGI (Homo sapiens, UniProt Q14671 828-1176, N899C;Y900G;Q903I). Put shortly: as §1
Another assay concerns the target T3, PUM1 PUF domain R6-RYL (Homo sapiens, UniProt Q14671 828-1176, N1043R;Q1047L).
T3 sequence: T1 sequence with V216R, F217Y, V220L
Put shortly: as §1

The target in the next assay is T4, PUM1 PUF domain R6-KWT (Homo sapiens, UniProt Q14671 828-1176, N1043K;Y1044W;Q1047T).
T4 sequence: T1 sequence with V216K, F217W, V220T
In a few lines:
as §1

The target in another assay is PUM1 PUF domain R3-FIA (Homo sapiens, UniProt Q14671 828-1176, C935F;R936I;Q939A). In a few lines:
as §1

On to “GGCUAGAACUAGUGGAUCCCCCGGCGCCCGGCGGCUCGAGCCCGGGUAAGCGUAAAUAGUCUGCAUGCCGCCGGGCGCCAUGCCUGCAGGUCGACUCUAGAAAACAUG”, for which the binding signal is 3.45 log2 enrichment (interaction score) with PUM1 PUF domain R8-AHR, 4.23 log2 enrichment (interaction score) with PUM1 PUF domain R8-HWD and 4.15 log2 enrichment (interaction score) in the assay with PUM1 PUF domain R8-RHS.

“GGCUAGAACUAGUGGAUCCCCCGGCGCCCGGCGGCUCGAGCCCGGGUAAGUGUUAAUAGUCUGCAUGCCGCCGGGCGCCAUGCCUGCAGGUCGACUCUAGAAAACAUG”: the binding signal with PUM1 PUF domain R5-RCS is 2.74 log2 enrichment (interaction score); in the assay with PUM1 PUF domain R5-DHI, 4.16 log2 enrichment (interaction score); with PUM1 PUF domain R5-RCG, 3.29 log2 enrichment (interaction score); in the assay with PUM1 PUF domain R5-NSC, 4.07 log2 enrichment (interaction score); with PUM1 PUF domain R5-PHL it was 4.46 log2 enrichment (interaction score).

On to “GGCUAGAACUAGUGGAUCCCCCGGCGCCCGGCGGCUCGAGCCCGGGUAAGUGUAUAUAGUCUGCAUGCCGCCGGGCGCCAUGCCUGCAGGUCGACUCUAGAAAACAUG”, for which, in the assay with PUM1 PUF domain R4-HNA, the binding signal is 4.72 log2 enrichment (interaction score).

For “GGCUAGAACUAGUGGAUCCCCCGGCGCCCGGCGGCUCGAGCCCGGGUAAGUGUACAUAGUCUGCAUGCCGCCGGGCGCCAUGCCUGCAGGUCGACUCUAGAAAACAUG”, the binding signal in the assay with PUM1 PUF domain R4-HNA is 2.26 log2 enrichment (interaction score).

Regarding “GGCUAGAACUAGUGGAUCCCCCGGCGCCCGGCGGCUCGAGCCCGGGUAAGUGUAAAUCGUCUGCAUGCCGCCGGGCGCCAUGCCUGCAGGUCGACUCUAGAAAACAUG”, the binding signal with PUM1 PUF domain R1-TTR is 4.01 log2 enrichment (interaction score).

As for “GGCUAGAACUAGUGGAUCCCCCGGCGCCCGGCGGCUCGAGCCCGGGUAAGUGUCAAUAGUCUGCAUGCCGCCGGGCGCCAUGCCUGCAGGUCGACUCUAGAAAACAUG”, the binding signal in the assay with PUM1 PUF domain R5-KLT is 2.35 log2 enrichment (interaction score); with PUM1 PUF domain R5-RCS it was 3.59 log2 enrichment (interaction score); with PUM1 PUF domain R5-RCG, 3 log2 enrichment (interaction score); in the assay with PUM1 PUF domain R5-RMM, 2.73 log2 enrichment (interaction score).

“GGCUAGAACUAGUGGAUCCCCCGGCGCCCGGCGGCUCGAGCCCGGGUAAGUGUAAUUAGUCUGCAUGCCGCCGGGCGCCAUGCCUGCAGGUCGACUCUAGAAAACAUG”: the binding signal was 3.08 log2 enrichment (interaction score) with PUM1 PUF domain R3-DYV and 1.22 log2 enrichment (interaction score) in the assay with PUM1 PUF domain R3-GWS.

As to “GGCUAGAACUAGUGGAUCCCCCGGCGCCCGGCGGCUCGAGCCCGGGUAAGUGAAAAUAGUCUGCAUGCCGCCGGGCGCCAUGCCUGCAGGUCGACUCUAGAAAACAUG”, the binding signal with PUM1 PUF domain R6-VFV was 5.24 log2 enrichment (interaction score).

Consider “GGCUAGAACUAGUGGAUCCCCCGGCGCCCGGCGGCUCGAGCCCGGGUAAGUGUAAAUAGUCUGCAUGCCGCCGGGCGCCAUGCCUGCAGGUCGACUCUAGAAAACAUG”, for which the binding signal was 1.55 log2 enrichment (interaction score) with PUM1 PUF domain R6-VFV; 5.65 log2 enrichment (interaction score) in the assay with PUM1 PUF domain R3-DYV; 5.27 log2 enrichment (interaction score) with PUM1 PUF domain R6-WYR; 5.13 log2 enrichment (interaction score) in the assay with PUM1 PUF domain R3-GWS; 2.59 log2 enrichment (interaction score) with PUM1 PUF domain R2-CGI; 2.68 log2 enrichment (interaction score) in the assay with PUM1 PUF domain R6-RYL. Moreover, the binding signal with PUM1 PUF domain R5-PHL is 4.35 log2 enrichment (interaction score); with PUM1 PUF domain R8-RHS it was 3.91 log2 enrichment (interaction score).

“GGCUAGAACUAGUGGAUCCCCCGGCGCCCGGCGGCUCGAGCCCGGGUAAGUGCAAAUAGUCUGCAUGCCGCCGGGCGCCAUGCCUGCAGGUCGACUCUAGAAAACAUG”: the binding signal with PUM1 PUF domain R6-KWT was 3.77 log2 enrichment (interaction score).

In the case of “GGCUAGAACUAGUGGAUCCCCCGGCGCCCGGCGGCUCGAGCCCGGGUAAGUGUAAAUGGUCUGCAUGCCGCCGGGCGCCAUGCCUGCAGGUCGACUCUAGAAAACAUG”, in the assay with PUM1 PUF domain R1-TTR, the binding signal was 2.5 log2 enrichment (interaction score).

On to “GGCUAGAACUAGUGGAUCCCCCGGCGCCCGGCGGCUCGAGCCCGGGUAAGUGUAAGUAGUCUGCAUGCCGCCGGGCGCCAUGCCUGCAGGUCGACUCUAGAAAACAUG”, for which the values for the binding signal with PUM1 PUF domain R3-FIA and in the assay with PUM1 PUF domain R3-GWS were 3.2 log2 enrichment (interaction score) and 1.75 log2 enrichment (interaction score), respectively.
